Measurements from PubChem BioAssay (NCATS).
Several values for one entry are separate records, joined by “and”; a condition that tells them apart may be missing. Equal values may be shown once. Inconclusive results are not listed. Activity calls are given as the source filed them. Unless noted, calls come from the whole dose curve; as a rule, active = well fitted curve in the direction sought with a large enough effect; inconclusive = small, poorly fitted or top-dose-only effect, or another doubt; inactive = no such curve, though single readings can be large; an effect the other way counts as inactive or inconclusive.

Experiments:
[1] = biological target: Mitogen-activated protein kinase 10 (Mus musculus) (UniProt Q61831); experiment: JNK3 AlphaScreen Assay (AID 530; active = well fitted curve in either direction with a large enough effect, not every such curve was filed as active;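 note: kinase came from lysate of stimulated human HepG2 cells; signal reports phosphorylation of biotinylated GST-cJun 1-79 at Ser73 with 10 µM ATP; % is set by controls: 0 for no effect and ±100 for the full control effect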)
How it was run: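 HepG2 lysate (IL-1b/TNFa pre-activated) + biotin-GST-cJun 1-79 + anti-pSer73 cJun; cpd titration, 15 min RT; ATP 10 uM start; Tris pH 7.6, MgCl2, DTT, vanadate; beads in EDTA buffer; AlphaScreen.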

[2] = biological target: 3',5'-cyclic-AMP phosphodiesterase 4B (Homo sapiens) (UniProt Q07343); experiment: qHTS Assay for Inhibitors of PDE-IV (AID 607; active = well fitted activation curve with a large enough effect in the main read-out, with a control signal flat, not every such curve was filed as active; note: % of control where 0% means no effect)
How it was run: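 The readout is membrane depolarisation from a cAMP-sensing CNG channel, detected with a potential dye at ex 535/em 590. Cells were HEK293-derived (endogenous PDE-IV) at 1000 cells/well, titrated up to 22.9 uM final.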

[3] = qHTS Assay for Lipid Storage Modulators (AID 1519; calls by dose curve; for activity change, negative = inhibition: % is set by controls: 0 for no effect and ±100 for the full control effect); conditions: Drosophila S3 cells, BODIPY lipid droplet/cell ratio, laser cytometry, cells loaded with oleic acid
How it was run: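 Cells seeded at 5,000 per well were treated with compounds over a concentration series and loaded with oleic acid (400 uM, as added). Lipid droplet fluorescence (488 nm excitation, 500-530 nm channel) was read by laser-scanning cytometry and normalized to 20 uM Triacsin C.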

[4] = Stat Signaling Pathway (AID 446; active = well fitted curve in either direction with a large enough effect, not every such curve was filed as active;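 note: ME-180 cervical cancer cells given 40 pM IL-6 alongside compound; SIE-controlled beta-lactamase reporter measured as 460/530 nm FRET emission ratio; % is set by controls: 0 for no effect and ±100 for the full control effect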)
How it was run: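 Emission at 460 and 530 nm (excitation 405 nm) reports SIE-controlled beta-lactamase in ME-180 cells. Cells received compound with 40 pM IL-6 for 5 hrs at 37 C; data scaled between 300 pM IL-6 and 125 nM JAK-inhibitor controls.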

[5] = biological target: Glucocorticoid receptor (Homo sapiens) (UniProt P04150); experiment: GR-GFP Redistribution (AID 450;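 active = compounds whose dose series gives a full or clear partial fitted curve of increased nuclear translocation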; note: potency is the fitted concentration of half-maximal effect); conditions: U2OS GR-GFP nuclear translocation, laser cytometry, 2 h
[6] = biological target: Glucocorticoid receptor (Homo sapiens) (UniProt P04150); experiment: GR-EFC Redistribution (AID 451; calls by dose curve; note: potency is the fitted concentration of half-maximal effect); conditions: CHO-K1 GR-EFC translocation, beta-gal luminescence, 2 h
How it was run: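 CHO-K1 cells expressing nuclear EA and GR-ED fragments of b-gal; compounds titrated up to 46 uM final, 2 h at 37 C. GR nuclear translocation read as complemented b-gal luminescence after 1 h RT detection.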

[7] = biological target: Ubiquitin carboxyl-terminal hydrolase 1 (Homo sapiens) (UniProt O94782); experiment: Inhibitors of USP1/UAF1: Pilot qHTS (AID 504865);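 note: rhodamine fluorescence freed from ubiquitin-rhodamine substrate followed over time; top concentration of the series differs between compounds; % is set by controls: 0 for no effect and ±100 for the full control effect; nearly all actives have a fitted effect of over 35% in size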
How it was run: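 Enzyme-free wells gave the negative control, while test wells held 1nM USP1/UAF1 preincubated with compound for 15 min at room temperature. Ub-Rho at 150nM final started the reaction, and fluorescence at 480/540 nm was recorded kinetically.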

[8] = S16 Schwann cell viability assay (CellTiter-Glo assay) (AID 624031);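 note: native untransfected S16 rat Schwann cells; cellular ATP luminescence as a viability measure; plate controls were DMSO-treated cells for no effect and cell-free wells for full effect; nearly all actives have a fitted effect of over 70% in size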
How it was run: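 Following overnight culture in 10% FBS DMEM, parental S16 rat Schwann cells are dosed for 24 h at 37 °C. Viability is read as CellTiter-Glo luminescence and expressed as % activity relative to DMSO (0%) and no-cell wells.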

[9] = qHTS profiling for inhibitors of Plasmodium falciparum proliferation (AID 504749);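 note: 0% = DMSO vehicle and full inhibition = artemisinin control; nearly all actives have a fitted effect of over 60% in size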; conditions: P. falciparum in erythrocytes, SYBR Green DNA, 72 h
How it was run: (§1)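 SYBR Green fluorescence (ex 485 nm, em 535 nm) reports parasite DNA after 72 h compound exposure of infected red cells at 0.3% parasitemia, 2.5% hematocrit; signal normalized to 0.29 uM artemisinin and vehicle wells.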

CP192 = experiment: as above; conditions: P. falciparum in erythrocytes, SYBR Green DNA, 72 h; series mostly up to 12.8 µM
How it was run: as §1

CP201 = experiment: as above; conditions: P. falciparum in erythrocytes, SYBR Green DNA, 72 h; series mostly up to 12.8 µM
How it was run: as §1

CP262 = experiment: as above; conditions: P. falciparum in erythrocytes, SYBR Green DNA, 72 h; series mostly up to 12.8 µM
How it was run: as §1

CP269 = experiment: as above; conditions: P. falciparum in erythrocytes, SYBR Green DNA, 72 h; series mostly up to 12.8 µM
How it was run: as §1

CP305 = experiment: as above; conditions: P. falciparum in erythrocytes, SYBR Green DNA, 72 h; series mostly up to 12.8 µM
How it was run: as §1

CP315 = experiment: as above; conditions: P. falciparum in erythrocytes, SYBR Green DNA, 72 h; series mostly up to 12.8 µM
How it was run: as §1

CP325 = experiment: as above; conditions: P. falciparum in erythrocytes, SYBR Green DNA, 72 h; series mostly up to 12.8 µM
How it was run: as §1

CP329 = experiment: as above; conditions: P. falciparum in erythrocytes, SYBR Green DNA, 72 h; series mostly up to 12.8 µM
How it was run: as §1

FAB9 = experiment: as above; conditions: P. falciparum in erythrocytes, SYBR Green DNA, 72 h; series mostly up to 12.8 µM
How it was run: as §1

JCK = experiment: as above; conditions: P. falciparum in erythrocytes, SYBR Green DNA, 72 h; series mostly up to 12.8 µM
How it was run: as §1

PC49 = experiment: as above; conditions: P. falciparum in erythrocytes, SYBR Green DNA, 72 h; series mostly up to 12.8 µM
How it was run: as §1

[10] = measured here: cell count channel max response
[11] = measured here: lipid channel max response
[12] = at 12.8 µM (top of the series), parasite line A
[13] = at 12.8 µM (top of the series), parasite line B
[14] = at 28.7 µM (top of the series), parasite line A
[15] = at 28.7 µM (top of the series), parasite line B

3',5'-cyclic-AMP phosphodiesterase 4B (Homo sapiens), sequence (Q07343 whole entry, looked up): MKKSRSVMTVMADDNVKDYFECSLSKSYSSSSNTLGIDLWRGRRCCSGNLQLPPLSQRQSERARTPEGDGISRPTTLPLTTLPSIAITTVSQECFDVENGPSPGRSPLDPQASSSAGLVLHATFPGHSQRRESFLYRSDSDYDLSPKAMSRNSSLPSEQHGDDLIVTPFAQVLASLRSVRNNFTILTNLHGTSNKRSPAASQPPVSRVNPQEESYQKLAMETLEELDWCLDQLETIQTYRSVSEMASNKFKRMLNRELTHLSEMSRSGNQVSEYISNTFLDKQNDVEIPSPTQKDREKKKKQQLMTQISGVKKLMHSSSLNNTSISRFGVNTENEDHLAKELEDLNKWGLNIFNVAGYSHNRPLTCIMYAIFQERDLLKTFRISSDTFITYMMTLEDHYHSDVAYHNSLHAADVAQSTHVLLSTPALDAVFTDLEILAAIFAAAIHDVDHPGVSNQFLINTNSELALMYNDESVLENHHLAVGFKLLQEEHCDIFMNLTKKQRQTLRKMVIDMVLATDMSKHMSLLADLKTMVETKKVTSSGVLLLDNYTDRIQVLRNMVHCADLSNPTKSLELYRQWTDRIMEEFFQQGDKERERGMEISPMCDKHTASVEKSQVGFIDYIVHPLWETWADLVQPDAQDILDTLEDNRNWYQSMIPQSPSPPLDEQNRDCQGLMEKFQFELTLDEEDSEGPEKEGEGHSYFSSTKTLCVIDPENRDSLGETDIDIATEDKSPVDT
Glucocorticoid receptor (Homo sapiens), sequence (P04150 whole entry, looked up, the tested form may be a part): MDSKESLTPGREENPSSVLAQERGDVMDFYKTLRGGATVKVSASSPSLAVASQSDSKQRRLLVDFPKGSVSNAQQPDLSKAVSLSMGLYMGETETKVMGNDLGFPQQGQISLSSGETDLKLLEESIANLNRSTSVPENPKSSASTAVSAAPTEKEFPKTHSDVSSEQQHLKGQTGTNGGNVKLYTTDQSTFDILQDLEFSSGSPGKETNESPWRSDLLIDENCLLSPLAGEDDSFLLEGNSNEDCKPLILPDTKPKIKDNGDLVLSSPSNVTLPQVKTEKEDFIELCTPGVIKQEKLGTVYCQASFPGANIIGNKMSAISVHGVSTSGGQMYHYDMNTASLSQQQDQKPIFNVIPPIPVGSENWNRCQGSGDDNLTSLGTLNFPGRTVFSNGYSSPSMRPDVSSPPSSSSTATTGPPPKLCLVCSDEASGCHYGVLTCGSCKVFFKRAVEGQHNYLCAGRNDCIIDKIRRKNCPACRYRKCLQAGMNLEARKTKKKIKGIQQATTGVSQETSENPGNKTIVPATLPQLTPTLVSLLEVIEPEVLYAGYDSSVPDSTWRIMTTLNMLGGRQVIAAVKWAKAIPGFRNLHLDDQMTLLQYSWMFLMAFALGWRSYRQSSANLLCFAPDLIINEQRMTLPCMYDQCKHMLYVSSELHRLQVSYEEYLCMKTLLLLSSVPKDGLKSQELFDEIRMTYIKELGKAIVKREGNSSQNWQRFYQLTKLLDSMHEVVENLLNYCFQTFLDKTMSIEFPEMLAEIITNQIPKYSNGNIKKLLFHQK
Ubiquitin carboxyl-terminal hydrolase 1 (Homo sapiens), sequence (O94782 whole entry, looked up): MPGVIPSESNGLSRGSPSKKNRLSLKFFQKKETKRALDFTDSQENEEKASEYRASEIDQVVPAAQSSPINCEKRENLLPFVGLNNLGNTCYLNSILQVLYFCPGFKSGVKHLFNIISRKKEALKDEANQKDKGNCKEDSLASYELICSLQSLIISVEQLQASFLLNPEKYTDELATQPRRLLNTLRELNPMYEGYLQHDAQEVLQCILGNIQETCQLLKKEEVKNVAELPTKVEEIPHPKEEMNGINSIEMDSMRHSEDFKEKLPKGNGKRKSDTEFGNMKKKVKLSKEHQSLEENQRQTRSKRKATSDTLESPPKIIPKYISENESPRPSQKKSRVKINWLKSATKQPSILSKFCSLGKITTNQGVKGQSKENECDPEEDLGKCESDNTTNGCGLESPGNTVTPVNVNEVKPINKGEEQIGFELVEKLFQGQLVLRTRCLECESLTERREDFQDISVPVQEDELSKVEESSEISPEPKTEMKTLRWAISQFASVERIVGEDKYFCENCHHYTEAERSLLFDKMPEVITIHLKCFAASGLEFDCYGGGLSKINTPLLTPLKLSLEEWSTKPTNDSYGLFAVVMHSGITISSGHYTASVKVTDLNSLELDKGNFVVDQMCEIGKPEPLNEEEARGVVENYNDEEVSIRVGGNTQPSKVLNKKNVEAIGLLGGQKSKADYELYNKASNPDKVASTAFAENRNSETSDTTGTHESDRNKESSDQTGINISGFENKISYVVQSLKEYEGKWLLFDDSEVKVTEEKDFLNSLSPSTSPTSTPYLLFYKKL

NCCC(=O)N[C@@H](Cc1cnc[nH]1)C(=O)O
-6.32%: max response [3, 10]
inactive: Potency [1] | outcome [2] | activity change, negative = inhibition ([3]; at 57.5 µM (top of the series)) -2.81%
-9.96%: max response [3, 11]

CCCCC[C@H](O)/C=C\[C@H]1[C@H](C/C=C\CCCC(=O)O)[C@@H](O)C[C@H]1O (tested in a mixture with another compound)
13.4%: max response [3, 11]
14.3%: max response [3, 10]
inactive: outcome [4] | Potency [5] > 20.6 µM | Potency [6] > 20.6 µM | outcome [2] | activity change, negative = inhibition ([3]; at 25.7 µM (top of the series)) -0.941% | Potency [7] | outcome [8] | activity, negative = inhibition [9, 12] -9.08% | activity, negative = inhibition [9, 13] -0.0944% | Potency (CP192) | Potency (CP201) | Potency (CP262) | Potency (CP269) | Potency (CP305) | Potency (CP315) | Potency (CP325) | Potency (CP329) | Potency (FAB9) | Potency (JCK) | Potency (PC49)

C/C(=C(/CCO)SSC[C@@H]1CCCO1)N(C=O)Cc1cnc(C)nc1N
inactive: outcome [4] | Potency [5] > 20.6 µM | Potency [6] > 20.6 µM | Potency [1] | outcome [2] | activity change, negative = inhibition ([3]; at 25.7 µM (top of the series)) -0.641% | Potency [7]
-21%: max response [3, 10]
-20.8%: max response [3, 11]

Cc1cc2ccc(=O)oc2cc1OC[C@@H](O)C(C)(C)O
13%: max response [3, 10]
inactive: Potency [5] > 46 µM | Potency [6] > 46 µM | Potency [1] | outcome [2] | activity change, negative = inhibition ([3]; at 57.5 µM (top of the series)) 5.47%
21.2%: max response [3, 11]

C[C@@]12CC[C@@H]3c4ccc(O)cc4CC[C@H]3[C@H]1C[C@@H](O)[C@H]2O
-5.07%: max response [3, 10]
-7.07%: max response [3, 11]
inactive: outcome [4] | Potency [5] > 20.6 µM | Potency [6] > 20.6 µM | outcome [2] | activity change, negative = inhibition ([3]; at 25.7 µM (top of the series)) -1.89% | Potency [7]

CCC(=O)[C@@]1(C)[C@H](C)C[C@@H]2[C@@H]3CCC4=CC(=O)C=C[C@@]4(C)[C@H]3[C@H](O)C[C@]21C
active: Potency [5] 0.000592 µM | Potency [6] 0.00311 µM
inactive: outcome [4] | Potency [1] | outcome [2] | activity change, negative = inhibition ([3]; at 25.7 µM (top of the series)) -1.25% | outcome [8] | activity, negative = inhibition [9, 12] -6.51% | activity, negative = inhibition [9, 13] 3.51% | Potency (CP192) | Potency (CP201) | Potency (CP262) | Potency (CP269) | Potency (CP305) | Potency (CP315) | Potency (CP325) | Potency (CP329) | Potency (FAB9) | Potency (JCK) | Potency (PC49)
-14.6%: max response [3, 10]
-19.8%: max response [3, 11]

O=C1O[C@@H]([C@@H](O)CO)[C@@H](O)[C@H]1O
7.66%: max response [3, 11]
inactive: outcome [4] | Potency [5] > 20.6 µM | Potency [6] > 20.6 µM | outcome [2] | activity change, negative = inhibition ([3]; at 25.7 µM (top of the series)) -0.208% | Potency [7] | activity, negative = inhibition [9, 14] -5.65% | activity, negative = inhibition [9, 15] 14.7% | Potency (CP192) | Potency (CP201) | Potency (CP262) | Potency (CP269) | Potency (CP305) | Potency (CP315) | Potency (CP325) | Potency (CP329) | Potency (FAB9) | Potency (JCK) | Potency (PC49)
8.38%: max response [3, 10]

CCN(CC)CCOC(=O)[C@@H](c1ccccc1)C1CCCCC1
-16.6%: max response [3, 11]
inactive: outcome [4] | Potency [5] > 20.6 µM | Potency [6] > 20.6 µM | Potency [1] | activity change, negative = inhibition ([3]; at 25.7 µM (top of the series)) -5.77%
-11.7%: max response [3, 10]

CC=C(/C(=C/C)c1ccc(O)cc1)c1ccc(O)cc1
-18.3%: max response [3, 11]
inactive: outcome [4] | Potency [5] > 20.6 µM | Potency [6] > 20.6 µM | Potency [1] | outcome [2] | activity change, negative = inhibition ([3]; at 25.7 µM (top of the series)) -3.26% | outcome [8] | activity, negative = inhibition [9, 12] -1.05% | activity, negative = inhibition [9, 13] -9.06% | Potency (CP192) | Potency (CP201) | Potency (CP262) | Potency (CP269) | Potency (CP305) | Potency (CP315) | Potency (CP325) | Potency (CP329) | Potency (FAB9) | Potency (JCK) | Potency (PC49)
-14.6%: max response [3, 10]

COc1ccc([C@@H]2CC(=O)c3c(O)cc(O)cc3O2)cc1O
inactive: outcome [4] | Potency [5] > 20.6 µM and > 46 µM | Potency [6] > 20.6 µM and > 46 µM | Potency [1] | outcome [2] | activity change, negative = inhibition ([3]; at 25.7 µM (top of the series)) 0.892% | Potency [7]
-5.78%: max response [3, 10]
-2.83%: max response [3, 11]

COc1cc2nc(N3CCN(C(=O)[C@@H]4CCCO4)CC3)nc(N)c2cc1OC
inactive: outcome [4] | Potency [5] > 20.6 µM | Potency [6] > 20.6 µM | Potency [1] | outcome [2] | activity change, negative = inhibition ([3]; at 25.7 µM (top of the series)) 2.61% | Potency [7] | outcome [8] | activity, negative = inhibition [9, 14] 10.8% | activity, negative = inhibition [9, 15] 8.54% | Potency (CP192) | Potency (CP201) | Potency (CP262) | Potency (CP269) | Potency (CP305) | Potency (CP315) | Potency (CP325) | Potency (CP329) | Potency (FAB9) | Potency (JCK) | Potency (PC49)
-0.955%: max response [3, 11]
-3.95%: max response [3, 10]

C[C@@](N)(C(=O)O)c1cccc(CC(=O)O)c1
inactive: Potency [5] > 46 µM | Potency [6] > 46 µM | Potency [1] | outcome [2] | activity change, negative = inhibition ([3]; at 57.5 µM (top of the series)) 1.75% | Potency [7]
3.55%: max response [3, 11]
1.61%: max response [3, 10]
